Source: PubChem (National Center for Advancing Translational Sciences (NCATS))
Most compounds without a hit are left out; they make up all but 21% or so of the library.
ELG1 repair inh – ELG1-dependent DNA repair inhibition; 2.3% of 330,000 active; HEK293T ELG1-luciferase reporter, luminescence, 16 h; DNA damage induced by 5-fluorouridine; AID 504467; Potency, µM (top dose mostly 46.1 µM), inactives show at the top dose activity change, negative = inhibition, usual class: inhibitors; note: potency is the fitted concentration of half-maximal effect; nearly all actives have a fitted effect of over 55% in size
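In this reporter screen, reduction of luminescence relative to DMSO vehicle indicated activity. Compounds and 5-fluorouridine were added together to 2,000 cells per well, incubated for 16 hr at 37 °C, then developed with ONE-Glo.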
Gal4-VP16 FLuc – inhibits Gal4-VP16 luciferase reporter, ROR gamma counter-screen; AID 2546; 3.5% of 310,000 active; Potency, µM (series often up to 53.6 µM), for inactives: at the top dose activity, negative = inhibition, usual class: inhibitors; Drosophila S2 Gal4-VP16 UAS-luciferase, luminescence, 20 h;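 note: Gal4-VP16 expression switched on by copper sulfate through the metallothionein promoter; potency is the fitted concentration of half-maximal effect; nearly all actives have a fitted effect of over 50% in size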
DT40 TDP1 CPT – DT40-hTDP1 cell growth loss with CPT; chicken DT40 Tdp1-/-;hTDP1 cells + 20 nM CPT, ATP luminescence, 48 h; Potency, µM (series often up to 46.2 µM), inactives show top-dose activity change, negative = growth inhibition, hits mostly inhibitors; 12% of 420,000 active; AID 686979; note: potency is the fitted concentration of half-maximal effect; nearly all actives have a fitted effect of over 55% in size
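Chicken DT40 Tdp1-/- cells stably complemented with human TDP1 were seeded at 400 cells/well in medium containing 20 nM camptothecin, exposed to pin-transferred compounds, and grown at 37 °C for at least 48 hr. Viability was read as ATP luminescence.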
RORgamma inh – blocks mouse ROR gamma transcriptional activity; P51450; Drosophila S2 Gal4-RORgamma UAS-luciferase reporter, 20 h; Potency, µM (titrated, usually from 53.6 µM), for the others: at the top dose activity change, negative = inhibition, usual class: inhibitors; 5.4% of 310,000 active; AID 2551; note: potency is the fitted concentration of half-maximal effect; nearly all actives have a fitted effect of over 60% in size
Target sequence (P51450 whole entry, looked up, the tested form may be a part): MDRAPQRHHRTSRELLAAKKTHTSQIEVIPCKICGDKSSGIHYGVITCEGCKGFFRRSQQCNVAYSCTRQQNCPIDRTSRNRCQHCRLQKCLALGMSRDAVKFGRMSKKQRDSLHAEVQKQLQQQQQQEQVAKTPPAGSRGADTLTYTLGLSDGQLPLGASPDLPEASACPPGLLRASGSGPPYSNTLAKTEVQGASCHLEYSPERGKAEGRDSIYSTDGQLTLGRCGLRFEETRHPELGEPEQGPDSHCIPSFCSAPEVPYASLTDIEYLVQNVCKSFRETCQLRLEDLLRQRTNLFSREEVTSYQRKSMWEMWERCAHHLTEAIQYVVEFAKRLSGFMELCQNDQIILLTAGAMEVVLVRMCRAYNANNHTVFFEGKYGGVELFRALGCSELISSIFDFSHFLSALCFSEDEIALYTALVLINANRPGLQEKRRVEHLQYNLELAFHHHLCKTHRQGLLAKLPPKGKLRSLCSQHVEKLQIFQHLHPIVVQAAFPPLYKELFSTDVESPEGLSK
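Luciferase reporter read in Schneider cells carrying Gal4-RORγ (mouse) and UAS-Photinus luciferase; cells given compound 1 h before 700 uM copper sulfate induction, then incubated 20 h at ambient temperature.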
IL1B secr inh – inhibitors of inflammasome signaling (IL-1 beta secretion) | THP-1 LPS/ATP IL-1B secretion, AlphaLISA, 16 h; active compounds read low | activity change, % at 57.5 µM | 4.7% of 360,000 active; in the data active = activity change below about -50%; inconclusive = mostly about -30% to -49%
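THP-1 cells pretreated 1 hr with compounds (up to 57.5 uM final), then stimulated with LPS (250 ng/mL final) plus ATP (1.25 mM final); secreted IL-1B measured by AlphaLISA after 16 hr, decreased signal indicating inhibition.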
TDP1 cell noCPT – qHTS for Inhibitors of human tyrosyl-DNA phosphodiesterase 1 (TDP1): qHTS in cells in absence of CPT; DT40 Tdp1-/- hTDP1 cells, no CPT, ATP luminescence, 48 h; Potency, µM (highest dose often 46.2 µM), without a hit: at the top dose activity change, negative = growth inhibition, most hits filed as inhibitors; 15% of 420,000 active; note: potency is the fitted concentration of half-maximal effect; nearly all actives have a fitted effect of over 55% in size
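Growth kinetics read by CellTiter-Glo luminescence after ≥48 hr at 37 °C. Cells: DT40 Tdp1-/- stably carrying human TDP1, 400 per well, compound exposure in the absence of CPT (DMSO vehicle).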
The depositor's hits bear a star; ? = inconclusive; . = no result given; ! = repeats disagree; [ ] = dose if it differs, or a comment. Unless noted, calls come from the whole dose curve; as a rule, active = well fitted curve in the direction sought with a large enough effect; inconclusive = small, poorly fitted or top-dose-only effect, or another doubt; inactive = no such curve, though single readings can be large; an effect the other way counts as inactive or inconclusive. % is set by controls: 0 for no effect and ±100 for the full control effect.

SMILES	ELG1 repair inh	Gal4-VP16 FLuc	DT40 TDP1 CPT	RORgamma inh	IL1B secr inh	TDP1 cell noCPT
Cc1nn(-c2nc3ccccc3[nH]2)c(N)c1-c1ccccc1	?	?	?	?	-20	16µM*
O=C(CN1C(=O)COc2ccccc21)NCCCN1CCN(c2ccccc2F)CC1	25%	0%	-17%	-1%	-17	7%
Cc1nc(NCc2ccc3c(c2)OCO3)c2oc3ccccc3c2n1	?	-2%	-21%	?	-52*	-26%
ON=C1c2cc(OCCN3CCCCC3)ccc2-c2ccc(OCCN3CCCCC3)cc21	5%	-11%	7.3µM*	?	-97*	8.2µM*
COc1ccc(C(=O)COC(=O)c2cc(=O)c3ccccc3o2)c(OC)c1	.	.	-6%	.	20	-21%
COc1ccc(-c2cc(-c3ccc(Cl)cc3)n[nH]2)c(O)c1	?	?	?	8.9µM*	?	?
Cc1cc(Br)cc(C)c1NC(=S)NC(=O)CC(C)C	-2%	7.9µM*	?	4.5µM*	51	?
CC(=O)N1CCN(c2csc3ccc(Br)cc3c2=O)CC1	.	.	-19%	.	.	?
C=CCNC(=S)NNC(=O)c1ccc(Br)cc1	13%	?	?	-25%	3	?
Cn1c(=O)c(=O)n(C)c2cc(S(=O)(=O)Nc3ccc4c(c3)OCCO4)ccc21	?	.	?	6%[0.365 µM]	19	?
Cc1ccc(-c2noc(CCC(=O)NCC3CCN(Cc4cccc(C)c4)CC3)n2)cc1	?	?	18µM*	-2%	-67*	?
O=c1ccn(CCc2c[nH]c3ccccc23)c2c1CCCC2	11%	5%	-24%	?	-58*	-19%
CC12CC3(C)CC(C)(C1)CC(C(=O)NC1=NCCS1)(C2)C3	.	.	23µM*	.	23	?
O=C(Nc1nccs1)c1cn2ccccc2n1	?	7.1µM*	-5%	2µM*	0	-3%
CC1(C(=O)O)CCCN1C(=O)c1ccccc1OC(F)(F)F (stereo unspecified)	.	.	-19%	.	27	-6%
Cc1nnc2ccc(N3CCCCC3)nn12	?	18%	27%	-32%	24	-6%
Cc1ccc(-c2ccc(C#N)c(=O)n2CC(=O)N(C)C)cc1	1%	-6%	-11%	34%	21	?
CN(C)c1cc(-c2ccc(Br)cc2)oc(=O)c1Cl	?	1%	-3%	-2%	-51*	?
COc1ccc(Cn2c(=O)c3oc4ccccc4c3n(Cc3cccc(C)c3)c2=O)cc1	.	.	-13%	.	.	-11%
Cc1cc(C(=O)Nc2ccccc2-c2nc(CNC(=O)c3ccccc3Cl)c(C)o2)c(C)o1	.	.	19%	.	.	-6%
COc1ccc(S(=O)(=O)Nc2cccc(N(C)S(C)(=O)=O)c2)cc1C	?	-21%	26µM*	?	10	21µM*
Cc1ccc(-c2noc(CCCC(=O)NCc3ccco3)n2)cc1	.	.	?	.	.	18µM*
Cc1nnc(N/N=C/C(C)c2ccccc2)[nH]c1=O (stereo unspecified)	-8%	-1%	2%	-28%	-100*	1%
O=C(CN1C(=O)c2ccccc2C1=O)Oc1ccc(F)cc1	-14%	2%	.	-20%	.	.
O=C(N1CCN(c2cccc(Cl)c2)CC1)C1(c2cccs2)CCOCC1	-26%	-7%	23µM*	-10%	?	21µM*
SMILES	ELG1 repair inh	Gal4-VP16 FLuc	DT40 TDP1 CPT	RORgamma inh	IL1B secr inh	TDP1 cell noCPT
CCn1c(SCC(=O)Nc2ccc(C(C)=O)cc2)nc2nc3c(cc2c1=O)COC(C)(C)C3	?	20%	0%	1%	-21	-1%
O=C(N/N=C/c1ccccc1C(=O)O)c1ccc(COc2cccc3cccnc23)cc1	-10%	14%	-5%	3%	0	-4%
CCOc1cc(/C=C/c2nc3cc(C)c(C)cc3s2)ccc1OCC(=O)N1CCOCC1	?	-7%	?	?	10	?
O=C(NC1CCC(O)CC1)c1ccc(-c2ccc([N+](=O)[O-])cc2)o1 (stereo unspecified)	?	?	16µM*	19%	-12	16µM*
O=C(Nc1nc2ccccc2[nH]1)C1CC1	18%	?	?	?	5	?
Cc1nc(C)c(-c2nnc(-c3ccc(C(C)(C)C)cc3)o2)cc1C(=O)NN	-20%	?	?	?	18	23µM*
Cc1ccc(S(=O)(=O)N(Cc2ccc(F)cc2)Cc2ccco2)cc1	.	-8%	-30%	38%	-11	?
O=C(CN1CCN(c2ccc(F)cc2)CC1)Nc1ccccc1[N+](=O)[O-]	-17%	-4%	-21%	26%	-15	?
CC1CCN(S(=O)(=O)c2ccc3c(c2)N(CC(=O)NC(C)(C)C)C(=O)CS3)CC1	.	.	-20%	.	.	-19%
COc1ccc(/C=N/NC(=S)SC)cc1OC	13%	3.2µM*	?	1.6µM*	67	0%
COc1ccc(Cc2nnc(NC(=O)c3c(-c4ccccc4)noc3C)s2)cc1	-12%	?	-7%	16µM*	35	-16%
N=c1c2c(n(Cc3ccc(F)cc3)c3c1CCC3)CCCC2	-5%	-12%	0.82µM*	-13%	0	1µM*
Cc1ccc(OCC(=O)Nc2ccc(S(=O)(=O)Nc3cc(C)on3)cc2)c(Br)c1	.	.	-8%	.	.	-23%
CCCN1CNc2c(c(=O)[nH]c(=S)n2CCc2cccc(C)c2C)C1	.	.	?	.	.	13µM*
CN1CCCN([C@@H](c2ccccc2)c2ccc(Cl)cc2)CC1	.	20%[17 µM]	.	-6%[16.9 µM]	.	.
CSc1cccc(NC(=O)c2cccc3cccnc23)c1	?	-5%	-1%	18%	-2	?
